Reference: PubChem BioAssay (NCI)
About 83,000 compounds went through this panel and 20% of them were active in at least one assay; those are over-represented in the sample as a whole.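 The test compound was applied at a single concentration to cells in 96-well plates for 48 hours, and percent growth was recorded.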 Unmarked numbers belong to inactive results. Activity calls are given as the source filed them. The calls were made as follows: active = growth percent below 10; inactive = the rest.

Tests used:
Assay in all cases: NCI-60 one-dose screen, 48 h (100 = growth as untreated, 0 = no growth, -100 = all killed)
Settings in all cases: 10 µM unless noted
[1] = test system: NCI-H23 lung
[2] = test system: NCI-H226 lung
[3] = test system: NCI-H322M lung
[4] = test system: HOP-62 NSCLC
[5] = test system: NCI-H460 lung
[6] = test system: NCI-H522 lung
[7] = test system: A549/ATCC NSCLC
[8] = test system: 786-0 renal
[9] = test system: DU-145 prostate
[10] = test system: K-562 leukemia
[11] = test system: MDA-MB-231 breast
[12] = test system: RXF 393 renal
[13] = test system: SF-268 CNS
[14] = test system: SF-539 CNS
[15] = test system: UACC-257 melanoma
[16] = test system: M14 melanoma
[17] = test system: HCT-15 colon
[18] = test system: MALME-3M melanoma
[19] = test system: SF-295 CNS

CNc1ccc(CSc2ccc(Cl)cc2)cc1
growth [1]: 108% | growth [2]: 84.6% | growth [3]: 123% | growth [4]: 87.4% | growth [5]: 105% | growth [6]: 75.6% | growth [7]: 93.6% | growth [8]: 71% | growth [9]: 127% | growth [10]: 82% | growth [11]: 103% | growth [12]: 111% | growth [13]: 96.3% | growth [14]: 98.2% | growth [15]: 97.4% | growth [16]: 103% | growth [17]: 94.8%

C=C(C)[C@@H]1C/C=C(/C=O)CC[C@@H]2O[C@@]2(C)CC/C=C(\C)CC1
growth [1]: 116% | growth [2]: 98.9% | growth [3]: 91% | growth [4]: 110% | growth [5]: 98.7% | growth [6]: 186% | growth [7]: 104% | growth [8]: 106% | growth [9]: 112% | growth [10]: 136% | growth [11]: 111% | growth [12]: 104% | growth [13]: 112% | growth [14]: 105% | growth [15]: 141% | growth [16]: 115% | growth [17]: 105%

CCOC(=O)C(C(C)=O)c1nc2sc3cc(Cl)ccc3n2c(=N)c1C#N (stereo unspecified)
growth [1]: 78.2% | growth [2]: 43% | growth [3]: 105% | growth [4]: 102% | growth [5]: 96.1% | growth [6]: 95.2% | growth [7]: 90.7% | growth [8]: 84.5% | growth [9]: 109% | growth [10]: 87.4% | growth [18]: 52.5% | growth [11]: 62.4% | growth [12]: 50.8% | growth [13]: 64.6% | growth [19]: 74.7% | growth [14]: 99.9% | growth [15]: 72.6% | growth [17]: 122%

COc1ccc(-c2cc(C(=O)Nc3nc4cc(C)c(C)cc4s3)nc3cc(-c4ccccc4)nn23)cc1OC
growth [1]: 96% | growth [2]: 113% | growth [3]: 119% | growth [4]: 100% | growth [5]: 112% | growth [6]: 89% | growth [7]: 94.5% | growth [8]: 112% | growth [9]: 121% | growth [10]: 110% | growth [18]: 101% | growth [11]: 107% | growth [12]: 112% | growth [19]: 112% | growth [14]: 98.7% | growth [15]: 93% | growth [16]: 103% | growth [17]: 111%

ClC1C2CC(c3ccccc32)C1Cl (stereo unspecified)
growth [1]: 106% | growth [2]: 109% | growth [3]: 123% | growth [4]: 129% | growth [5]: 110% | growth [6]: 100% | growth [7]: 110% | growth [8]: 103% | growth [9]: 118% | growth [18]: 126% | growth [11]: 107% | growth [12]: 110% | growth [13]: 110% | growth [19]: 123% | growth [14]: 95.8% | growth [15]: 112% | growth [16]: 103% | growth [17]: 109%

Cc1c(C(N)=O)sc2ncn(Cc3ccccc3)c(=O)c12
growth [1]: 101% | growth [2]: 96.8% | growth [3]: 79% | growth [4]: 95.4% | growth [5]: 108% | growth [6]: 103% | growth [7]: 85.7% | growth [8]: 96.1% | growth [9]: 113% | growth [10]: 97.1% | growth [18]: 120% | growth [11]: 102% | growth [12]: 106% | growth [13]: 104% | growth [14]: 94.6% | growth [15]: 163% | growth [16]: 105% | growth [17]: 115%

C=C(C)[C@H]1CC/C(C)=C/CC[C@]2(C)O[C@H]2CC/C(COC(C)=O)=C\C1=O
growth [1]: 103% | growth [2]: 130% | growth [3]: 87.3% | growth [4]: 102% | growth [5]: 116% | growth [6]: 109% | growth [7]: 37.7% | growth [8]: 92.1% | growth [9]: 140% | growth [10]: 95.8% | growth [11]: 98.4% | growth [12]: 105% | growth [13]: 115% | growth [14]: 117% | growth [15]: 128% | growth [16]: 105% | growth [17]: 109%

C/C(=N/N=C(N)N)c1ccc(N)cc1
growth [1]: 100% | growth [2]: 102% | growth [3]: 79.2% | growth [4]: 91.5% | growth [5]: 106% | growth [6]: 91.5% | growth [7]: 103% | growth [8]: 96% | growth [9]: 107% | growth [10]: 94.6% | growth [18]: 115% | growth [11]: 104% | growth [12]: 98.5% | growth [13]: 114% | growth [14]: 96.3% | growth [15]: 150% | growth [16]: 95.9%

O=C1Cc2cc(CCn3cncn3)c(Cl)cc2N1
growth [1]: 24.1% | growth [2]: 74.8% | growth [3]: 92.7% | growth [4]: 69.6% | growth [5]: 83.9% | growth [6]: 32.8% | growth [7]: 59.8% | growth [8]: 94.7% | growth [9]: 96.5% | growth [18]: 93.8% | growth [11]: 56% | growth [12]: 62% | growth [13]: 110% | growth [19]: 69.3% | growth [15]: 51.7% | growth [16]: 24% | growth [17]: 54.6%

Cc1ccc(NC(=O)CSc2nnc3n(Cc4ccccc4)c(=O)c4c(C)c(C(N)=O)sc4n23)cc1
growth [1]: 78.4% | growth [2]: 28.9% | growth [3]: 46.2% | growth [4]: -7.47% (active) | growth [5]: -40.9% (active) | growth [6]: 31.5% | growth [7]: 77.7% | growth [8]: 16.9% | growth [9]: 39% | growth [18]: 11.4% | growth [11]: -6.14% (active) | growth [12]: 79.9% | growth [13]: 55.8% | growth [19]: 53% | growth [15]: 56.4% | growth [16]: 60.5% | growth [17]: 84.4%

Cc1c(C(N)=O)sc2ncn(CC(=O)Nc3ccc(Cl)cc3)c(=O)c12
growth [1]: 110% | growth [2]: 105% | growth [3]: 114% | growth [4]: 97% | growth [5]: 110% | growth [6]: 141% | growth [7]: 106% | growth [8]: 104% | growth [9]: 126% | growth [10]: 96.8% | growth [11]: 108% | growth [12]: 105% | growth [13]: 119% | growth [14]: 108% | growth [15]: 148% | growth [16]: 103% | growth [17]: 117%

C/C(=N/N=C(N)N)c1ccc(Cl)cc1
growth [1]: 95.1% | growth [2]: 96% | growth [3]: 90.2% | growth [4]: 98.8% | growth [5]: 102% | growth [6]: 89% | growth [7]: 106% | growth [8]: 89.6% | growth [9]: 106% | growth [10]: 67.8% | growth [18]: 143% | growth [11]: 84% | growth [12]: 90.5% | growth [13]: 101% | growth [14]: 100% | growth [15]: 77.1% | growth [16]: 86.9% | growth [17]: 102%

Cc1nn(-c2ccccc2)c2nc3c(nc12)C(=O)CCC3
growth [1]: 80.4% | growth [2]: 107% | growth [3]: 93.1% | growth [4]: 92.9% | growth [5]: 104% | growth [6]: 74% | growth [7]: 92.9% | growth [8]: 88.5% | growth [9]: 104% | growth [18]: 98% | growth [11]: 108% | growth [12]: 116% | growth [13]: 103% | growth [15]: 99.8% | growth [16]: 106% | growth [17]: 88.5%

O=Cc1c[nH]c2ccc(NC(=O)OCc3ccccc3)cc12
growth [1]: 95.4% | growth [2]: 89.7% | growth [3]: 88.6% | growth [4]: 105% | growth [5]: 68.4% | growth [6]: 94.1% | growth [7]: 106% | growth [8]: 95.8% | growth [9]: 113% | growth [10]: 72.2% | growth [18]: 186% | growth [11]: 88.4% | growth [12]: 96.6% | growth [13]: 102% | growth [14]: 110% | growth [15]: 85.6% | growth [16]: 105% | growth [17]: 67.1%

O=C(/C=C/c1cccnc1)NCCCCC1CCCN(C(=O)c2ccccc2)C1 (stereo unspecified)
growth [1]: 70.1% | growth [2]: 98.5% | growth [3]: 65.3% | growth [4]: 85.1% | growth [5]: 29% | growth [6]: 1.41% (active) | growth [7]: 49% | growth [8]: 71.7% | growth [9]: 33.4% | growth [18]: 83.7% | growth [11]: 82.6% | growth [12]: 109% | growth [13]: 74% | growth [19]: 4.84% (active) | growth [14]: 28% | growth [15]: 109% | growth [16]: 18.7% | growth [17]: 42%

CC(=O)c1ccc2c3c(n(C)c2c1)CCCC3
growth [1]: 104% | growth [2]: 33% | growth [3]: 117% | growth [4]: 101% | growth [5]: 84.9% | growth [6]: 95.2% | growth [7]: 106% | growth [8]: 92.7% | growth [9]: 98.3% | growth [18]: 118% | growth [11]: 101% | growth [12]: 112% | growth [13]: 101% | growth [19]: 97.7% | growth [14]: 98% | growth [15]: 116% | growth [16]: 108% | growth [17]: 105%

CCC(C)CC(CC)NCCN1CCN(C(CC)CC(C)CC)C1=S (stereo unspecified)
growth [1]: 42.5% | growth [2]: 47% | growth [3]: 78.8% | growth [4]: 29.1% | growth [5]: 9.44% (active) | growth [6]: -12% (active) | growth [7]: 50.2% | growth [8]: 56.5% | growth [9]: 29.5% | growth [18]: -33.8% (active) | growth [11]: -12.4% (active) | growth [13]: 61.8% | growth [19]: 56.1% | growth [14]: 69.2% | growth [15]: 39.5% | growth [16]: -47.3% (active) | growth [17]: 22.5%
